Source: PubChem BioAssay
HEK293 cAMP cs: qHTS Assay for Agonists of the Thyroid Stimulating Hormone Receptor: Activators of Intracellular cAMP Concentrations in Parental HEK 293. Potency, µM (top dose mostly 57.1 µM), without a hit: at the highest dose activation, most hits filed as activators. parental HEK293 CNG cAMP sensor, membrane potential fluorescence. 73,000 tested, 2.5% active; also: % of control where 0% means no effect; nearly all actives have a fitted effect of over 55% in size
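Counterscreen for endogenous-receptor signalling: CNG-channel HEK 293 cells report cAMP rise by membrane depolarization. After 60 min dye equilibration with 100 uM RO 20-1724, compounds incubated 30 min before bottom-read fluorescence at 590 nm.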
GBA activity: Glucocerebrosidase | purified enzyme, resorufin glucoside fluorescence (screen aimed at inhibitors), 20 min | Potency, µM | 48,000 tested, 1.1% active | AID 360, 2006; in the data active = potency below about 15 µM; inconclusive = mostly about 16 µM to 33 µM;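 also: the screen sought inhibitors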
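Normal human glucocerebrosidase (0.2 nM final) was assayed with resorufin β-D-glucopyranoside (30 uM final) in 50mM citric acid/KH2PO4, 10mM sodium taurocholate, 0.01% tween-20, pH 5.9. Compounds were titrated; fluorescence (Ex 548, Em 600) read after 20 min at RT.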
PK Bst: Pyruvate Kinase; purified pyruvate kinase, luminescence ATP production; ribose 5-phosphate activator present at AC10; Potency, µM; 51,000 tested, 1.2% active; in the data active = potency below about 11 µM; inconclusive = mostly about 12 µM to 25 µM;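 the screen sought inhibitors and activators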;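 also: scaled between full activation by ribose 5 phosphate and full inhibition by luteolin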
TSHR ag: qHTS Assay for Agonists of the Thyroid Stimulating Hormone Receptor | Potency, µM (highest dose often 57.1 µM), without a hit: at the top dose activation, actives largely listed as activators | Thyrotropin receptor (Homo sapiens), P16473 | HEK293-CNG-TSHR cells (CNG channel as cAMP sensor), membrane potential dye, cAMP | 73,000 tested, 0.48% active; active = well fitted activation curve with a large enough effect in the main read-out, with a control signal flat, not every such curve was filed as active; inconclusive = small, poorly fitted or top-dose-only effect, or a change in a side signal; inactive = no such curve, though single readings can be large or run the other way; % of control where 0% means no effect;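 also: the control signal comes from parental cells without the receptor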
Target sequence (P16473 whole entry, looked up): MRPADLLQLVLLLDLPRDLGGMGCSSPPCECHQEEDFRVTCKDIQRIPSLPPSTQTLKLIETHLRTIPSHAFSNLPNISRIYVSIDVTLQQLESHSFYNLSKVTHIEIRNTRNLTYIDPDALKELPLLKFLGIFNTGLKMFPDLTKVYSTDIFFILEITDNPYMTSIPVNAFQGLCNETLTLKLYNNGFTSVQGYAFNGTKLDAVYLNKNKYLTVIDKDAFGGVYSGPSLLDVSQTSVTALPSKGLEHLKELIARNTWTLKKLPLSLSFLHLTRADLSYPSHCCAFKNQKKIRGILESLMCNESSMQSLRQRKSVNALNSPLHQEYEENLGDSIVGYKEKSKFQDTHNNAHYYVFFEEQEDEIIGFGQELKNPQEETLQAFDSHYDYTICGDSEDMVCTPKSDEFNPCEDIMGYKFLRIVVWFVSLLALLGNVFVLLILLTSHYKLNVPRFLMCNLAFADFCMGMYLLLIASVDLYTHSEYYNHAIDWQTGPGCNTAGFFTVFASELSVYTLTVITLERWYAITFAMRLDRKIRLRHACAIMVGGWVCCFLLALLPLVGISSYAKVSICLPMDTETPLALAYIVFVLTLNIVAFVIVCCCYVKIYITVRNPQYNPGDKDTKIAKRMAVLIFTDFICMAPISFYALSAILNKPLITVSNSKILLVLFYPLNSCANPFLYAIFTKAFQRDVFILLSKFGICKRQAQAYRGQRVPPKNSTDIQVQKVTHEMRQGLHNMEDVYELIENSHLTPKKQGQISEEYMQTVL
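HEK 293 cells stably expressing TSHR and a cAMP-gated CNG channel; parental CNG-only cells as counterscreen. Cells preloaded 60 min with membrane potential dye plus 100 uM RO 20-1724, then compound 30 min; fluorescence read at 590 nm.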
Luciferase inh: qHTS Assay for Inhibitors of Firefly Luciferase; purified firefly luciferase, luminescence, 8 min; Potency, µM (series often up to 57.1 µM), for the others: at the highest dose activity change, negative = inhibition, usual class: inhibitors; 72,000 tested, 2.2% active; also: % is scaled to controls: 0 for no effect and ±100 for the full control effect; nearly all actives have a fitted effect of over 40% in size
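Here, luciferase activity is measured as luminescence following an 8 min room-temperature reaction at 10 uM ATP, pH 7.2. Every library sample is titrated.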
* = called active by the depositor; i = inactive; ? = inconclusive; / = no result given; [ ] = another dose, or the depositor's remark. Only some compounds are listed: those with a hit (about 5.8% of all), similar ones and a draw of the others. Unless noted, calls follow the shape of the dose curve; as a rule, active = well fitted curve in the direction sought with a large enough effect; inconclusive = small, poorly fitted or top-dose-only effect, or another doubt; inactive = no such curve, though single readings can be large; an effect the other way counts as inactive or inconclusive. Potency is read from the fitted curve at half-maximal effect.

SMILES	HEK293 cAMP cs	GBA activity	PK Bst	TSHR ag	Luciferase inh
Cc1ccc(/C=N/c2sc3c(c2C#N)CCC3)s1	0%	11*	4.3*	-6%	1.6µM*
CNC(=O)[C@H](C)[C@H]1C[C@]1(C)[C@H](NC(=O)OCc1ccccc1)c1ccccc1	6.3µM*	/	/	?	/
CC[C@H](C)N(C)C(=O)c1cc2ccccc2c(-c2ccccc2Cl)n1	?	/	/	25µM*	-5%
c1ccc(CN2CC[C@@H](CNc3ncnc4ccccc34)C2)cc1	14%[11.4 µM]	/	/	12%[11.4 µM]	1%[11.4 µM]
COc1cc(OC)cc(OCC(O)Cn2ccnc2)c1 (stereo not given)	11%	>77	>57	-1%	1%
Oc1c(C(c2ccccc2)N2CCN(Cc3ccccc3)CC2)sc2ncnn12 (stereo not given)	32µM*	/	/	?	4%
Clc1ccc(-n2nnnc2-c2ccccc2)cc1Cl	25µM*	/	/	?	-1%
CC(=O)OC[C@@H]1O[C@H](C/C=N\O[C@@H](C)CN2CCCc3nc(C)c(C)cc32)C=C[C@@H]1OC(C)=O	14%[11.4 µM]	/	/	1%[11.4 µM]	0%[11.4 µM]
CCC(=O)Nc1cccc(NC(=O)c2cc3ccccc3o2)c1	8%	/	/	14%	4µM*
O=C(NCCN1CCCCC1)c1ccc(Cc2nc3ccccc3[nH]2)cc1	-13%	/	/	-4%	/
N#Cc1nc(COc2ccc(Br)cc2)oc1NCCCn1ccnc1	18%	14*	>57	/	4%
CC(=O)OC[C@@H]1O[C@@H](O/N=C2/C[C@@H](O)[C@@H](O)[C@@H]3[C@@H]4C(=O)N(C5CCCCC5)C(=O)[C@H]4CC[C@H]23)[C@H](OC(C)=O)[C@H](OC(C)=O)[C@@H]1OC(C)=O	-1%[11.4 µM]	/	/	-14%[11.4 µM]	1%[11.4 µM]
CCCCCn1c(CN(C)Cc2ccccc2)nc2c1c(=O)n(C)c(=O)n2C	20µM*	>77	>57	?	1%
CSc1nc2[nH]c3c(c2c2nncn12)CC(C)(C)OC3	/	/	i	/	-2%[25.5 µM]
CSc1nc(N2CCOCC2)c2c3c(sc2n1)CCC3	25%	>77	>57	14%	4%
O=C(Nc1ccccc1N1CCCC1)c1cc2ccccc2o1	15%	/	i	1%	?
Cc1cccc(C)c1OC[C@@H](N)C(C)C	-1%	/	/	-3%	0%
NCCCCCc1nnc(SCC(=O)Nc2cccc(Cl)c2)o1	4%	>77	>57	16µM*	0%
COC(=O)[C@@]1(Cc2ccccc2)[C@H]2c3cc(C(=O)N(C)C)n(Cc4ccc(O)c(OC)c4)c3C[C@H]2CN1C(=O)c1ccccc1	25µM*	/	/	?	/
Cc1ccc2nc(Nc3ncc4c(n3)CCCC4=O)nc(C)c2c1	-3%	>77	>57	3%	4%
Cc1ccccc1-c1ccc2ncnc(-n3ccnc3)c2c1	12%	/	/	29%	1%[2.29 µM]
O=C(O)c1ccc(/C=N\N=C2c3ccccc3-c3ccccc32)cc1	27%[11.4 µM]	/	/	6%[11.4 µM]	-3%[11.4 µM]
CC1Cn2c(nnc2-c2cccc(Cl)c2)S1 (stereo not given)	8%	/	/	6%	3%
CN(C)c1ncc2ncc(=O)n(Cc3cccs3)c2n1	?	/	/	?	2%[11.4 µM]
COc1ccccc1N1CCN(S(=O)(=O)c2ccc(Cl)s2)CC1	?	>77	11*	?	0%
SMILES	HEK293 cAMP cs	GBA activity	PK Bst	TSHR ag	Luciferase inh
Cc1ccc(Nc2ncnc3nc[nH]c23)cc1Cl	25µM*	/	/	?	-3%
COc1cccc(-c2ccc3ncnc(NCCc4c[nH]c5ccc(OC)cc45)c3c2)c1	-26%	/	/	-1%	0%[2.29 µM]
N#Cc1cccc(NC(=O)N2CC[C@@]3(CCCN(C(=O)c4cnccn4)C3)C2)c1	2%	/	/	1%	0%[11.4 µM]
CCOc1ccc(OCCSc2nnnn2C2CCCCC2)cc1	20µM*	>77	>57	?	2%
Cc1ncc(COP(=O)(O)O)c(C)c1O	4%[11.4 µM]	/	/	0%[11.4 µM]	2%[11.4 µM]
O=C(c1cccc(F)c1)N1C2C=CC(C2)C1(C(F)(F)F)C(F)(F)F (stereo not given)	23%	>77	>57	25µM*	1%
CCOC(=O)c1ccc(-n2c(=S)sc3c(=O)[nH]c(C)nc32)cc1	5%	6.8*	>57	3%	-3%
CCCc1cc(=O)oc2cc3oc(C)c(C)c3cc12	25µM*	>77	>57	?	1%
Cc1ccc(OC2C(O)COC2/C=C/C#Cc2ccc(C(C)(C)C)cc2)cc1 (stereo not given)	2%[11.4 µM]	/	/	-5%[11.4 µM]	/
c1cc2c(cc1C1CCCCC1)c1c3n2CCN[C@H]3CCC1	3%	/	/	2%	-1%
CN1CCN(c2ncc3nc(-c4cccc(C#N)c4)c(=O)n(CCC#N)c3n2)CC1	-15%	/	/	-3%	0%[11.4 µM]
Cn1c(=O)c(CCc2ccccc2)nc2cnc(OCc3ccccc3)nc21	1µM*	/	/	?	1%[11.4 µM]
COc1ncc2ncc(=O)n(C[C@H]3CCCO3)c2n1	?	/	/	?	1%[11.4 µM]
CC(C)C(=O)Nc1ccc(NC(=O)c2cc3ccccc3o2)cc1	7%	9.8*	>57	5%	-23%
Cc1cc(S(=O)(=O)N(Cc2ccccc2)Cc2ccc(N(C)C)cc2)ccc1-n1cnnn1	-5%	8.5*	>57	10%	-1%
CC(=O)CSc1ncnc2c1oc1ccccc12	2%	>77	/	1%	-6%
CC1CCc2nc(NC(=O)C3CCCO3)sc2C1 (stereo not given)	-2%	>77	i	1%	13µM*
Cc1ccc2c(c1)[C@H]1OCC[C@H]1[C@@H](c1ccncc1)N2	-2%	/	/	-4%	3%
N#Cc1nc(COc2cccc(Cl)c2)oc1N1CCCC1	13µM*	/	/	?	1%
COCCN(C(=O)CCCC(=O)Nc1ccccn1)C(C(=O)NC1CCCCC1)c1ccc(C)cc1 (stereo not given)	7.9µM*	>77	>57	?	2%
Cc1ccccc1OCC(=O)Nc1cccc(N(C)S(C)(=O)=O)c1	2%	>77	/	2%	20µM*
COc1cc(NC(=O)c2ccc(NS(=O)(=O)c3c(C)noc3C)cc2)cc(OC)c1	-10%	11*	>57	-7%	1%
CCC(Oc1ccccc1)C(=O)Nc1ccccc1OC (stereo not given)	32µM*	/	/	?	1%
